# Assay results as given in PubChem BioAssay (NCATS).
# Assay: High-throughput drug toxicity screening in the BPDCN cell line Gen2.2 (AID 1224824)
# Settings: Gen2.2 BPDCN cells; at 45.8 µM (top of the series)
# Excerpt: Blastic plasmacytoid dendritic cell neoplasm (BPDCN) is a rare, aggressive and largely incurable hematologic malignancy originating from plasmacytoid dendritic cells (pDCs). Although an initial response to chemotherapy is common, BPDCN prognosis is extremely poor and most patients relapse with drug-resistant disease leading to a median overall survival of ~1 year after diagnosis. To explore novel potential therapeutic strategies in BPDCN, we performed a high-throughput drug toxicity screening in BPDCN cell liens, using of a library of 1,912 small molecules, enriched for compounds that are either approved or in early stages of development for cancer therapy.
# A total of 500 exponentially growing Gen2.2 cells were seeded per well in 5 uL of media (RPMI + Glutamine, without phenol red plus10% FBS and 1X Pen/Strep) into 1536-well solid white high base tissue culture treated Greiner One Bio Plates (789173-F), using a multidrop combi dispenser and a small sterile cassette. Compounds and controls totaling 23nL per well (negative control DMSO and positive control 9.2 uM Bortezomib-final) were immediately added to the plates using a 1536 head pin tool from Kalypsys. The plates were then covered with stainless steel gasket lids from Kalypsys and incubated for 48 hours at 37C under 95% relative humidity with 5% CO2. After 48 hours, the plates were removed and allowed to reach room temperature before 3 uL of Cell Titer Glo reagent (Promega) were added using an Aurora Flying Reagent Dispenser Bioraptor. The plates were then spun at 1000 rpms to remove bubbles and incubated for 15 minutes at room temperature before reading on a ViewLux using a luminescent filter with a 10 second exposure. The relative luciferase units were used to calculated percent activity using DMSO as 100% and Bortezomib as 0%.
row,SMILES,"cell viability, % of control (lower = more cytotoxic) [%]"
1,CNC(=O)c1ccc(N2C(=S)N(c3ccc(C#N)c(C(F)(F)F)c3)C(=O)C23CCC3)cc1F,16.5
2,CN1CCN(C(=O)O[C@H]2c3nccnc3C(=O)N2c2ccc(Cl)cn2)CC1,126
3,O=C(O)C(=O)c1cn(Cc2ccccc2)c2ccc(-c3ccc(OC(F)(F)F)cc3)cc12,171
4,Cc1cccc(C)c1NC(=O)CN1CCCC1=O,116
5,O=c1[nH]c2ccccc2n1CCCN1CCC(n2c(=O)[nH]c3cc(Cl)ccc32)CC1,278
6,COc1ccc(C(CN(C)C)C2(O)CCCCC2)cc1 (stereo not drawn),171
7,CN(C)CCc1ccc(O)cc1,191
8,Cn1c(CCCC(=O)O)nc2cc(N(CCCl)CCCl)ccc21,53.7
9,C[C@@H]1[C@@H](CC(C[C@H]2O[C@@H]3O[C@]4(C)CC[C@@H]5[C@H](C)CC[C@@H]([C@H]2C)[C@@]35OO4)C[S+](=O)([O-])c2ccc(COC(=O)N(C)C)cc2)O[C@@H]2O[C@]3(C)CC[C@H]4[C@H](C)CC[C@@H]1[C@@]24OO3 (stereo partly drawn),15.5
10,Fc1ccc(C(OCCN2CCN(CCCc3ccccc3)CC2)c2ccc(F)cc2)cc1,57.3
11,CC(C)CC(N(C)C)C1(c2ccc(Cl)cc2)CCC1 (stereo not drawn),134
12,O=C1CC[C@@]2(O)[C@H]3Cc4ccc(O)c5c4[C@@]2(CCN3CC2CC2)[C@H]1O5,200
13,CNCC(O)c1ccc(O)cc1 (stereo not drawn),145
14,NCC1(CC(=O)O)CCCCC1,114
15,C[C@@H]1[C@@H](C(=O)C[C@H]2O[C@@H]3O[C@]4(C)CC[C@@H]5[C@H](C)CC[C@@H]([C@H]2C)[C@@]35OO4)O[C@@H]2O[C@]3(C)CC[C@H]4[C@H](C)CC[C@@H]1[C@@]24OO3,9
16,CN(C)CCN(C)CCc1ccc(Cl)c(Cl)c1,137
17,CNC(=O)N1N=C(c2ccc(N)cc2)c2cc3c(cc2CC1C)OCO3 (stereo not drawn),24.2

row,SMILES,"cell viability, % of control (lower = more cytotoxic) [%]"
1,O=P1(NCCCl)OCCCN1CCCl (stereo not drawn),49.3
2,Cc1sc2c(c1C)C(c1ccc(Cl)cc1)=N[C@@H](CC(=O)OC(C)(C)C)c1nnc(C)n1-2,1.32
3,COC1(CS(=O)c2ccccc2)CCN(CCc2c[nH]c3ccc(F)cc23)CC1 (stereo not drawn),66.1
4,COC[C@@H](NC(C)=O)C(=O)NCc1ccccc1,142
5,COc1ccc(C(=O)c2c(C)n(CCN3CCOCC3)c3ccccc23)cc1,100
6,CN(C)[C@@H]1C(=O)C(C(N)=O)=C(O)[C@@]2(O)C(=O)C3=C(O)c4c(O)cccc4[C@@](C)(O)[C@H]3C[C@@H]12,333
7,COc1ccc2c(c1OC)CN1CCc3cc4c(cc3C1C2)OCO4 (stereo not drawn),173
8,N[C@@H](Cc1ccc(N(CCCl)CCCl)cc1)C(=O)O,5.36
9,C#CCN(C)[C@H](C)Cc1ccccc1,160
10,Cc1cc(SCc2sc(-c3ccc(C(F)(F)F)c(F)c3)nc2C)ccc1OCC(=O)O,144
11,Cn1cc(C2=C(c3cn(C4CCN(Cc5ccccn5)CC4)c4ccccc34)C(=O)NC2=O)c2ccccc21,265
12,CC(O)(CS(=O)(=O)c1ccc(F)cc1)C(=O)Nc1ccc(C#N)c(C(F)(F)F)c1 (stereo not drawn),9.43
13,CC1=C2C[C@@H]3[C@@H](CC=C4C[C@@H](O)CC[C@@]43C)[C@@H]2CC[C@]12O[C@H]1C[C@H](C)CN[C@H]1[C@H]2C,107
14,C[C@@H]1O[C@@H](O[C@H]2C[C@@H](O)[C@]3(CO)[C@H]4[C@H](O)C[C@]5(C)[C@@H](C6=CC(=O)OC6)CC[C@]5(O)[C@@H]4CC[C@]3(O)C2)[C@H](O)[C@H](O)[C@H]1O,26
15,C=C(C)[C@H]1Cc2c(ccc3c2O[C@@H]2COc4cc(OC)c(OC)cc4[C@@H]2C3=O)O1,45.8
16,CCCC(C)(COC(N)=O)COC(=O)NC(C)C (stereo not drawn),386
